Consider 33 compounds from PubChem BioAssay AID1345085 (National Center for Advancing Translational Sciences (NCATS), 2018).

Inconclusive results are not listed. Activity calls are given as the source filed them. Calls come from the whole dose curve; as a rule, active = well fitted cell-killing curve with a large enough effect; inconclusive = small, poorly fitted or top-dose-only effect, or effect the other way; inactive = no such curve, though single readings can be large or run the other way. *1 amine or outer side, *2 acyl side, *3 side chain or, on linkers, in order; H or OH if unused. Where a SMILES comes first, the peptide text is derived from it. Bridges are numbered along the chain shown (N, C = ends). Roman numbers before positions name the chains, in order. [ ]: non-standard residue; d: D form. Actinocin(9to1) = Cc1c2oc3c(C)ccc(C(=O)[*:1])c3nc-2c(C(=O)[*:2])c(N)c1=O; NMeV = CN[C@H](C(=O)O)C(C)C; Sar = CNCC(=O)O
Potency is the fitted concentration of half-maximal effect.

This test concerns JEG-3. Nature of the test: Confirmatory qHTS for gynecologic anti-cancer compounds from libraries of approved drugs and bioactive compounds. Note: nearly all actives have a fitted effect of over 55% in size. Particulars: gynecologic cancer cell panel viability, ATPlite luminescence, 48 h; series mostly up to 57.6 µM. Summed up: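 Cells (1,000/well) were plated, left 16 h at 37 C/5% CO2, then given compound at 11 concentrations (1:3) from 57.5 uM to 0.977 nM for 48 h. ATPlite luminescence after 15 min at room temperature gave IC50 values.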
(qHTS replaces the single test concentration by a dilution series.)
For the compound `C=CC(=O)Nc1cccc(Oc2nc(Nc3ccc(N4CCN(C)CC4)cc3)ncc2Cl)c1`, the Potency is 24.3 µM (active).

Turning to `Cn1cc(-c2[nH]c3cc(NC(=O)[C@H](N)C4CCCCC4)cc4c3c2C=NNC4=O)cn1`, the Potency was 7.69 µM (active).

Regarding `Cn1cnc2c(F)c(Nc3ccc(Br)cc3Cl)c(C(=O)NOCCO)cc21`, the Potency entry was “inactive”.

On to `CC(=O)NCC(=O)N1C2CCC1c1cc(Nc3ncc(C(F)(F)F)c(NC4CCC4)n3)ccc12` (stereo not drawn), for which the Potency is 19.3 µM (active).

Take `CC(C)CC(=O)Nc1n[nH]c2c1CN(C(=O)C1CCN(C)CC1)C2(C)C`: the Potency was 1.09 µM (active).

Take `Nc1ccn([C@@H]2O[C@H](CO)[C@@H](O)C2(F)F)c(=O)n1`: the Potency result is “inactive”.

Take `CC(C)C[C@H](NC(=O)[C@H](Cc1ccccc1)NC(=O)c1cnccn1)B(O)O`: the Potency was 0.217 µM (active).

`CCN1C[C@H](C)n2c(c(O)c3c(=O)n(Cc4ccc(F)c(Cl)c4)nc(C(=O)NC)c32)C1=O`: the Potency result is “inactive”.

With `CCN(CC)CCCC(C)Nc1c2ccc(Cl)cc2nc2ccc(OC)cc12` (stereo not drawn), the Potency was 43.2 µM (active).

On to `O=C(/C=C/c1cccc(S(=O)(=O)Nc2ccccc2)c1)NO`, for which the Potency is 1.19 µM (active).

`COc1cc2nccc(Oc3ccc(NC(=O)C4(C(=O)Nc5ccc(F)cc5)CC4)cc3)c2cc1OC`: the Potency was 10.9 µM (active).

For `O=C(c1ccc(F)c(F)c1Nc1ccc(I)cc1F)N1CC(O)([C@@H]2CCCCN2)C1`, the Potency was 24.3 µM (active).

As for `CNC(=O)c1nn(C)c2c1C(C)(C)Cc1cnc(Nc3ccc(N4CCN(C)CC4)cc3)nc1-2`, the Potency is 6.85 µM (active).

For the compound `C[C@]12CCC(=O)C=C1CC[C@@H]1[C@@H]2[C@@H](O)C[C@@]2(C)[C@H]1CC[C@]2(O)C(=O)CO`, the Potency result is “inactive”.

On to `CCCCc1oc2ccccc2c1C(=O)c1cc(I)c(OCCN(CC)CC)c(I)c1`, for which the Potency is 70.8 µM (active).

`CCC1=CC2CN(C1)Cc1c([nH]c3ccccc13)[C@@](C(=O)OC)(c1cc3c(cc1OC)N(C)[C@H]1[C@@](O)(C(=O)OC)[C@H](OC(C)=O)[C@]4(CC)C=CCN5CC[C@]31[C@@H]54)C2` (stereo partly drawn): the Potency was 0.0943 µM (active).

On to `O=C1c2c(O)ccc(O)c2C(=O)c2c(NCCNCCO)ccc(NCCNCCO)c21`, for which the Potency was 2.43 µM (active).

For the compound `Cc1c2oc3c(C)ccc(C(=O)N[C@@H]4C(=O)N[C@H](C(C)C)C(=O)N5CCC[C@H]5C(=O)N(C)CC(=O)N(C)[C@@H](C(C)C)C(=O)O[C@@H]4C)c3nc-2c(C(=O)N[C@@H]2C(=O)N[C@H](C(C)C)C(=O)N3CCC[C@H]3C(=O)N(C)CC(=O)N(C)[C@@H](C(C)C)C(=O)O[C@@H]2C)c(N)c1=O` (I: T[dV]P[Sar][NMeV] / II: T[dV]P[Sar][NMeV]; ester I:1-I:C, II:1-II:C; linker I:N-II:N via Actinocin(9to1)), the Potency is 1.09 µM (active).

Consider `Cc1cncc2cccc(S(=O)(=O)N3CCCN(C(=O)CN)C[C@@H]3C)c12`, for which the Potency result was “inactive”.

In the case of `COc1ccc2cc3[n+](cc2c1OC)CCc1cc2c(cc1-3)OCO2`, the Potency is 3.85 µM (active).

Regarding `COCCOc1nc(-c2ccc(Cl)c(Cl)c2)n(-c2ccc(NC(=O)CCl)cc2)n1`, the Potency is 19.3 µM (active).

For `CCOc1cc2ncc(C#N)c(Nc3ccc(F)c(Cl)c3)c2cc1NC(=O)/C=C/CN(C)C`, the Potency is 30.6 µM (active).

On to `CCCCN(CCCC)CC(O)c1cc(Cl)cc2c1-c1ccc(Cl)cc1/C2=C/c1ccc(Cl)cc1` (stereo not drawn), for which the Potency entry is “inactive”.

For `CS(=O)(=O)c1ccc(C(=O)Nc2ccc(Cl)c(-c3ccccn3)c2)c(Cl)c1`, the Potency entry was “inactive”.

For `CCN(CC)CCOc1ccc(/C(=C(\Cl)c2ccccc2)c2ccccc2)cc1`, the Potency was 89.1 µM (active).

As to `CC1=C(CO)C(=O)O[C@@H]([C@@H](C)[C@H]2CC[C@H]3[C@@H]4C[C@H]5O[C@]56[C@@H](O)C=CC(=O)[C@]6(C)[C@H]4CC[C@]23C)C1`, the Potency was 5.3 µM (active).

In the case of `NC(=O)c1cnc(-c2ccc(C3(N)CCC3)cc2)c(-c2ccccc2)c1`, the Potency is 30.6 µM (active).

Turning to `CNC(=O)c1ccccc1Sc1ccc2c(/C=C/c3ccccn3)n[nH]c2c1`, the Potency was 13.7 µM (active).

Consider `Cn1cc(-c2ccc3ncc(Cc4ccc5ncccc5c4)n3n2)cn1`, for which the Potency entry was “inactive”.

In the case of `Nc1ccc(-c2ccc3ncc4ccc(=O)n(-c5cccc(C(F)(F)F)c5)c4c3c2)cn1`, the Potency was 2.43 µM (active).

Consider `O=C(CCCCCCNC(=O)c1cnc(N(c2ccccc2)c2ccccc2)nc1)NO`, for which the Potency is 7.69 µM (active).

Consider `COc1cc2c(NC3CCN(C(C)C)CC3)nc(C3CCCCC3)nc2cc1OCCCN1CCCC1`, for which the Potency is 10.9 µM (active).

`C=CC(=O)Nc1cc2c(Nc3ccc(F)c(Cl)c3)ncnc2cc1OCCCN1CCOCC1`: the Potency is 27.3 µM (active).
